Source: PubChem BioAssay
HepG2 tox: kills HepG2 cells in TGF-b inhibitor counter-screen | HepG2 CAGA-GFP viability, ATP luminescence, 18 h | Potency, µM (series often up to 46.1 µM), hits mostly cytotoxic | 410,000 compounds, 0.76% hits | AID 588856
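CellTiter-Glo luminescence gave cytotoxicity after 18 hours at 37 degrees C. The cells were HepG2 CAGA-GFP in 1% FBS DMEM, stimulated with 500 pg/mL TGF-beta after compound addition. %Activity was normalised to no-cell wells (complete cell-killing) and DMSO (no toxicity), and curves were fitted and classified.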
TDP1 cell noCPT: qHTS for Inhibitors of human tyrosyl-DNA phosphodiesterase 1 (TDP1): qHTS in cells in absence of CPT | DT40 Tdp1-/- hTDP1 cells, no CPT, ATP luminescence, 48 h | Potency, µM (highest dose often 46.2 µM), actives largely listed as inhibitors | 420,000 compounds, 15% hits | AID 686978, 2013; further: nearly all actives have a fitted effect of over 55% in size
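No-CPT arm: Tdp1-/-;hTDP1 DT40 cells (400/well) plus compounds, incubated ≥48 hr at 37 °C. Readout CellTiter-Glo luminescence.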
DT40 TDP1 CPT: growth inhibition of DT40 Tdp1-/-;hTDP1 cells with camptothecin (screen for TDP1 inhibitors) | AID 686979 | Potency, µM (highest dose often 46.2 µM), actives largely listed as inhibitors | chicken DT40 Tdp1-/-;hTDP1 cells + 20 nM CPT, ATP luminescence, 48 h | 420,000 compounds, 12% hits; further: nearly all actives have a fitted effect of over 55% in size
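Cell growth measured by CellTiter-Glo luminescence after a minimum 48 h, 37 C compound exposure with 20 nM CPT in Tdp1-knockout DT40 cells stably expressing hTDP1, seeded 400/well; qHTS titration format.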
TGFb inhibitor: TGF-b pathway inhibition. HepG2 CAGA-GFP TGF-b/SMAD3 reporter, GFP fluorescence, 18 h; TGF-beta stimulated, 500 pg/mL final. Potency, µM (doses to about 46.1 µM), actives largely listed as inhibitors. 410,000 compounds, 1.2% hits; further: nearly all actives have a fitted effect of over 65% in size
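Using HEPG2 CAGA-GFP reporter cells at 1000 cells/well, we pinned test compounds, stimulated with recombinant TGF-beta (500 pg/mL final) and measured total well GFP after 18 h.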
HT1080 IDH1KD tx: HT-1080 IDH1 knockdown cell toxicity (counter line) | 360,000 compounds, 2% hits | HT-1080 IDH1 knockdown viability, ATP luminescence, 48 h | Potency, µM (highest dose often 46.1 µM), actives largely listed as cytotoxic | AID 686971
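Knockdown cells (IDH1KD HT-1080) received compounds 2 h after plating at 750 cells/well and were kept 48 h at 37 °C in 5% FBS RPMI. A CellTiter-Glo luminescence read gave % activity for curve fitting.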
HT1080-NT tox: kills 2HG-producing HT-1080-NT fibrosarcoma cells | HT-1080-NT fibrosarcoma viability, CellTiter-Glo ATP luminescence, 48 h | Potency, µM (doses to about 46.1 µM), usual class: cytotoxic | 360,000 compounds, 1.6% hits;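 further: NT is the 2HG producing partner of a matched IDH1 knockdown line; nearly all actives have a fitted effect of over 55% in size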
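Viability by CellTiter-Glo luminescence after 48 h compound exposure at 37C of HT-1080-NT cells (750/well, RPMI, 5% FBS). % activity scaled between DMSO wells and medium-only wells, then curve-fitted and categorized by curve class.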
Numbers stand for hits. Sampled rows, rich in hits. Any-hit rate of the full collection: about 17%. The call rests on the fitted dose curve; in most records, active means well fitted curve in the direction sought with a large enough effect; inconclusive means small, poorly fitted or top-dose-only effect, or another doubt; inactive means no such curve, though single readings can be large; an effect the other way counts as inactive or inconclusive.

What do the screens show for `O=C(Nc1ccc(N2CCOCC2)cc1)c1ccc([N+](=O)[O-])cc1`?
HepG2 tox: inactive; TDP1 cell noCPT: inactive; DT40 TDP1 CPT: inactive; TGFb inhibitor: inactive; HT1080 IDH1KD tx: inactive; HT1080-NT tox: inconclusive

How did Cc1ccc(CNC(=O)CS(=O)Cc2nc(-c3cccs3)oc2C)cc1 (stereo unspecified) do in these assays?
HepG2 tox: inactive; TDP1 cell noCPT: inconclusive; DT40 TDP1 CPT: 23.1µM; TGFb inhibitor: inactive; HT1080 IDH1KD tx: inactive; HT1080-NT tox: inactive

Results for Cc1cc(Cl)c2oc(C(=O)N(C)Cc3cc(C)[nH]n3)c(C)c2c1 ?
HepG2 tox: inactive; TDP1 cell noCPT: inactive; DT40 TDP1 CPT: inactive; TGFb inhibitor: inactive; HT1080 IDH1KD tx: inactive; HT1080-NT tox: inactive

What do the screens show for `O=S(=O)(NCc1ccc(F)cc1)c1ccc(N2CCCCS2(=O)=O)cc1`?
HepG2 tox: inactive; TDP1 cell noCPT: 20.6µM; DT40 TDP1 CPT: 23.1µM; TGFb inhibitor: inactive

What do the screens show for `Oc1ccc(C[C@H]2CN([C@@H](Cc3ccccc3)CN3CCCC3CN3C(=S)NC[C@@H]3Cc3ccccc3)C(=S)N2CCc2ccccc2)cc1` (stereo partly specified)?
TDP1 cell noCPT: 16µM; DT40 TDP1 CPT: 21µM; HT1080 IDH1KD tx: inactive; HT1080-NT tox: inactive

Results for Cc1ccc(Nc2ccc([N+](=O)[O-])ccc2=O)cc1 ?
HepG2 tox: inactive; TDP1 cell noCPT: inactive; DT40 TDP1 CPT: inactive; TGFb inhibitor: inactive; HT1080 IDH1KD tx: inactive; HT1080-NT tox: inactive

What do the screens show for `COc1cccc(CCNC(=O)CCc2nnc(-c3cc(C)oc3C)o2)c1`?
HepG2 tox: inactive; TDP1 cell noCPT: inactive; DT40 TDP1 CPT: inactive; TGFb inhibitor: inactive; HT1080 IDH1KD tx: inactive; HT1080-NT tox: inactive

How did Cc1ccc(S(=O)(=O)NCc2ccc(C(=O)NCCCN3CCC(Cc4ccccc4)CC3)cc2)cc1 do in these assays?
HepG2 tox: inactive; TDP1 cell noCPT: inactive; DT40 TDP1 CPT: inactive; TGFb inhibitor: inactive; HT1080 IDH1KD tx: inconclusive; HT1080-NT tox: inconclusive

Results for CC1(C)CC(N2CCCC2)=CC(=[N+]2CCCC2)C1 ?
HepG2 tox: inactive; TDP1 cell noCPT: 0.29µM; DT40 TDP1 CPT: 0.41µM; TGFb inhibitor: inconclusive; HT1080 IDH1KD tx: inconclusive; HT1080-NT tox: inconclusive

Results for CCN(CC(=O)Nc1c(F)cccc1F)C(=O)COc1ccc2c(c1)CCC2 ?
HepG2 tox: inactive; TDP1 cell noCPT: inactive; DT40 TDP1 CPT: inactive; TGFb inhibitor: inactive; HT1080 IDH1KD tx: inactive; HT1080-NT tox: inactive

What do the screens show for `CCOc1ccccc1C1CC(=O)Nc2cc(OC)c(OC)cc21` (stereo unspecified)?
HepG2 tox: inactive; TDP1 cell noCPT: inconclusive; DT40 TDP1 CPT: inconclusive; TGFb inhibitor: inactive; HT1080 IDH1KD tx: inactive; HT1080-NT tox: inactive

Results for CSc1nc2c(c(=O)[nH]1)C(c1cccc(F)c1F)CC(=O)N2 (stereo unspecified) ?
HepG2 tox: inactive; TDP1 cell noCPT: inactive; DT40 TDP1 CPT: inactive; TGFb inhibitor: inactive

What do the screens show for `Cc1ccc2[nH]c(=O)c(CN(Cc3cccnc3)Cc3nnnn3CCN3CCOCC3)cc2c1`?
HepG2 tox: inactive; TDP1 cell noCPT: 21µM; DT40 TDP1 CPT: inconclusive; TGFb inhibitor: inactive; HT1080 IDH1KD tx: inactive; HT1080-NT tox: inactive

What do the screens show for `COc1ccc(CCNC(=O)CCc2c(C)c3cc4c(C)c(C)oc4cc3oc2=O)cc1`?
HepG2 tox: inactive; TDP1 cell noCPT: 20.6µM; DT40 TDP1 CPT: 10.3µM; TGFb inhibitor: inactive

Results for CCN(CC)S(=O)(=O)c1ccc(N2CCN(S(=O)(=O)c3ccccc3)CC2)nc1 ?
HepG2 tox: inactive; TDP1 cell noCPT: inconclusive; DT40 TDP1 CPT: inactive; TGFb inhibitor: inactive; HT1080 IDH1KD tx: inconclusive; HT1080-NT tox: inactive
